Data reported in PubChem BioAssay.
Several values for one entry are separate records, joined by “and”; a condition that tells them apart may be missing. Identical values can stand only once. For part of these data: Potency and affinity values are given separately. Activity calls are given as the source filed them.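 Rule for the calls, unless noted: active = thallium flux through the channel raised or lowered by more than 3 SD from vehicle-only wells, actives on both sides; inactive = the rest.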

Tests used:
[1] = polyglutamine-triggered caspase-3 activation inhibitors, cell-based (AID 1583); conditions: polyglutamine-induced caspase-3 activation, cell assay; stronger effect = higher value;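 tested at 10 µM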
[2] = suppressors of polyQ aggregation in yeast, 75Q-TubU reporter (AID 1593); conditions: Yeast 75Q polyglutamine aggregation reporter
[3] = rescue of polyQ-huntingtin neuronal dysfunction in worms, whole organism, C. elegans mechanosensory neurons, N-terminal huntingtin (AID 1599); conditions: touch response, stronger effect = higher value
[4] = inhibitors of mitochondrial cytochrome c release, biochemical, purified mitochondria (AID 1603); conditions: stronger effect = lower value;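 note: mouse liver mitochondria challenged with calcium chloride; signal normalized to the plate average as 100%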
[5] = inhibitors of polyQ protein aggregation (AID 1604); conditions: polyglutamine-induced protein aggregation inhibition assay; stronger effect = higher value; tested at 2.5 µM
[6] = enhancers of glutamate uptake in motor neurons, MN-1 cell line (AID 1612); conditions: MN-1 motor neuron cells, stronger effect = higher value;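 note: tested at 1 µM final; 0% = mean of DMSO vehicle wells on each plate; positive means more glutamate uptake than control and negative means less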
[7] = suppressors of polyglutamine aggregation in yeast, 75Q-TubH (AID 1616); conditions: S. cerevisiae 75Q-TubH polyglutamine aggregation suppression; stronger effect = higher value
[8] = modulation of C. elegans fzo-1 (AID 1259413; call rule not given here;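 note: fzo-1 mutant C. elegans worms in liquid wells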); conditions: C. elegans fzo-1 modulator screen, mean read-out; stronger effect = higher value
[9] = viability rescue of complex I mutant cybrids, primary screen, cell-based, galactose medium, ATP luminescence (AID 1645843;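 active = z-score of at least 1.8 in each of two replicates, scored against plate mean and spread of sample wells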;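 note: positive z means more ATP and so rescue of galactose-driven cybrid death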); conditions: complex I mutant cybrid cells, 72 h, stronger effect = higher value
F380Y/beta1 = assay: modulators of BK channel variants, profiling panel, selectivity assay, cell-based, U2OS BacMam, thallium flux, beta subunits (AID 1259406); conditions: at 30 µM;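 note: initial slope of Thallos dye fluorescence rise after thallium is added; log ratio against the mean of 0.3% DMSO vehicle wells on the same plate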
F380Y/beta2Delta = assay: as above; conditions: at 30 µM
F380Y/beta4 = assay: as above; conditions: at 30 µM
[10] = target: Calcium-activated potassium channel subunit alpha-1 (Homo sapiens) + Leucine-rich repeat-containing protein 26 (Homo sapiens) (UniProt Q12791+Q2I0M4); assay: as above; conditions: F380Y/Slo1WT/gamma1, at 30 µM
R275C = assay: as above; conditions: at 30 µM
R275C/beta1 = assay: as above; conditions: at 30 µM
R275C/beta2Delta = assay: as above; conditions: at 30 µM
R275C/beta4 = assay: as above; conditions: at 30 µM
R275C/Slo1WT/beta2 = assay: as above; conditions: at 30 µM
[11] = tested on: Neuropilin-2 / VEGF-C interaction (human); assay: inhibitors of NRP2–VEGF-C binding, biochemical, microplate binding format, z-score (AID 743281; call rule not given here); conditions: microplate NRP2/VEGF-C binding assay; stronger effect = lower value
[12] = hESC survival regulators, cell-based (AID 493140; call rule not given here;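 note: cells exposed to compounds for four days before counting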); conditions: human embryonic stem cell survival screen; stronger effect = higher value

Calcium-activated potassium channel subunit alpha-1 (Homo sapiens) + Leucine-rich repeat-containing protein 26 (Homo sapiens), sequence (Q2I0M4 whole entry, looked up, one chain of several): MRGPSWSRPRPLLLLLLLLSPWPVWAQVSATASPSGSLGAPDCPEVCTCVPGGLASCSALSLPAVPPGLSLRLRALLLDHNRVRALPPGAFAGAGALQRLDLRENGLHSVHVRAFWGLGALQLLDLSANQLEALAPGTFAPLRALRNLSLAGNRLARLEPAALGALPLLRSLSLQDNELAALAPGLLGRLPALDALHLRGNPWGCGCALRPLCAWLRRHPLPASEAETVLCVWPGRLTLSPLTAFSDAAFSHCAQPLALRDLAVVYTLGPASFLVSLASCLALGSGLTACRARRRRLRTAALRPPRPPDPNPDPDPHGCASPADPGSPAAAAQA

CC(=O)OCC[N+](C)(C)C
1.31: cytochrome c release ratio [4]
26.2%: inhibition [1]
5.33: rescue above control [3]
1.22: aggregation suppression score [7]
74.9%: inhibition of aggregation [5]
inactive: mean signal [8] 251 | z-score [9] 1.64 and 0.235 | log fold change Tl+ flux (F380Y/beta1) 0.000642 | log fold change Tl+ flux (F380Y/beta2Delta) -0.0134 | log fold change Tl+ flux (F380Y/beta4) -0.0182 | log fold change Tl+ flux [10] 0.00764 | log fold change Tl+ flux (R275C) -0.00869 | log fold change Tl+ flux (R275C/beta1) -0.00581 | log fold change Tl+ flux (R275C/beta2Delta) -0.00325 | log fold change Tl+ flux (R275C/beta4) 0.0607 | log fold change Tl+ flux (R275C/Slo1WT/beta2) 0.0039
-18.6%: glutamate uptake change [6]
1.05: score [2]

Nc1nc2ncc(CNc3ccc(C(=O)N[C@@H](CCC(=O)O)C(=O)O)cc3)nc2c(=O)[nH]1
1.14: aggregation suppression score [7]
1.02: score [2]
inactive: mean signal [8] 246 | z-score [9] -0.64 | log fold change Tl+ flux (F380Y/beta1) -0.0026 | log fold change Tl+ flux (F380Y/beta2Delta) -0.000783 | log fold change Tl+ flux (F380Y/beta4) 0.025 | log fold change Tl+ flux [10] -0.00611 | log fold change Tl+ flux (R275C) -0.0335 | log fold change Tl+ flux (R275C/beta1) 0.00862 | log fold change Tl+ flux (R275C/beta2Delta) 0.0304 | log fold change Tl+ flux (R275C/beta4) -0.0613 | log fold change Tl+ flux (R275C/Slo1WT/beta2) -0.0318
77.8%: inhibition of aggregation [5]
1.08: cytochrome c release ratio [4]
-0.86: rescue above control [3]
0.74%: glutamate uptake change [6]
15.9%: inhibition [1]

CC[C@H](C)C(=O)O[C@H]1C[C@H](O)C=C2C=C[C@H](C)[C@H](CC[C@@H](O)C[C@@H](O)CC(=O)O)[C@H]21
inactive: z-score [11] 0.492 | mean signal [8] 245 | z-score [9] 0.175 | log fold change Tl+ flux (F380Y/beta1) -0.03 | log fold change Tl+ flux (F380Y/beta2Delta) -0.0757 | log fold change Tl+ flux (F380Y/beta4) 0.0119 | log fold change Tl+ flux [10] 0.00396 | log fold change Tl+ flux (R275C) -0.0381 | log fold change Tl+ flux (R275C/beta1) -0.014 | log fold change Tl+ flux (R275C/beta2Delta) 0.0137 | log fold change Tl+ flux (R275C/beta4) -0.0312 | log fold change Tl+ flux (R275C/Slo1WT/beta2) -0.0454

Cn1c(=O)c2[nH]cnc2n(C)c1=O
inactive: survival [12] 4.08 and 2.17 | mean signal [8] 256 | z-score [9] 0.425 and 0.475 and 0.2 | log fold change Tl+ flux (F380Y/beta1) 0.00494 | log fold change Tl+ flux (F380Y/beta2Delta) -0.0514 | log fold change Tl+ flux (F380Y/beta4) -0.00644 | log fold change Tl+ flux [10] -0.0341 | log fold change Tl+ flux (R275C) 0.000907 | log fold change Tl+ flux (R275C/beta1) 0.0503 | log fold change Tl+ flux (R275C/beta2Delta) -0.00245 | log fold change Tl+ flux (R275C/beta4) 0.0294 | log fold change Tl+ flux (R275C/Slo1WT/beta2) 0.0554
1.91: rescue above control [3]
1.11: score [2]
68.2%: inhibition of aggregation [5]
0.779: aggregation suppression score [7]
0.95: cytochrome c release ratio [4]
-19.2%: glutamate uptake change [6]
9.69%: inhibition [1]

COc1cc([C@@H]2c3cc4c(cc3[C@H](O)[C@H]3COC(=O)[C@H]23)OCO4)cc(OC)c1OC
inactive: survival [12] 0.917 | mean signal [8] 221 | z-score [9] 0.5 | log fold change Tl+ flux (F380Y/beta1) 0.00363 | log fold change Tl+ flux (F380Y/beta2Delta) 0.00366 | log fold change Tl+ flux (F380Y/beta4) 0.0253 | log fold change Tl+ flux [10] 0.0135 | log fold change Tl+ flux (R275C) -0.0185 | log fold change Tl+ flux (R275C/beta1) 0.0124 | log fold change Tl+ flux (R275C/beta2Delta) 0.0291 | log fold change Tl+ flux (R275C/beta4) 0.0119 | log fold change Tl+ flux (R275C/Slo1WT/beta2) 0.00946

CCOc1ccc2ccccc2c1C(=O)N[C@@H]1C(=O)N2[C@@H]1SC(C)(C)[C@@H]2C(=O)O
inactive: survival [12] 3.33 | mean signal [8] 253 | z-score [9] 0.835 | log fold change Tl+ flux (F380Y/beta1) -0.0293 | log fold change Tl+ flux (F380Y/beta2Delta) -0.0424 | log fold change Tl+ flux (F380Y/beta4) -0.0322 | log fold change Tl+ flux [10] 0.0363 | log fold change Tl+ flux (R275C) -0.00323 | log fold change Tl+ flux (R275C/beta1) 0.00845 | log fold change Tl+ flux (R275C/beta2Delta) 0.0249 | log fold change Tl+ flux (R275C/beta4) -0.041 | log fold change Tl+ flux (R275C/Slo1WT/beta2) 0.0157

CC(C)C1CCC(C(=O)N[C@H](Cc2ccccc2)C(=O)O)CC1 (stereo partly drawn)
inactive: z-score [11] -0.458 | mean signal [8] 221 | z-score [9] -0.11 | log fold change Tl+ flux (F380Y/beta1) 0.0965 | log fold change Tl+ flux (F380Y/beta2Delta) 0.0541 | log fold change Tl+ flux (F380Y/beta4) 0.075 | log fold change Tl+ flux [10] 0.0401 | log fold change Tl+ flux (R275C) -0.00833 | log fold change Tl+ flux (R275C/beta1) 0.0383 | log fold change Tl+ flux (R275C/beta2Delta) 0.0438 | log fold change Tl+ flux (R275C/Slo1WT/beta2) 0.0201
active: log fold change Tl+ flux (R275C/beta4) 0.0835

CC1=C(C(=O)O)N2C(=O)[C@@H](NC(=O)[C@H](N)c3ccccc3)[C@H]2SC1
inactive: survival [12] 10.4 | outcome [11] | mean signal [8] 265 | log fold change Tl+ flux (F380Y/beta1) -0.0395 | log fold change Tl+ flux (F380Y/beta2Delta) -0.0767 | log fold change Tl+ flux (F380Y/beta4) -0.0677 | log fold change Tl+ flux [10] -0.0298 | log fold change Tl+ flux (R275C) -0.0778 | log fold change Tl+ flux (R275C/beta1) -0.0268 | log fold change Tl+ flux (R275C/beta2Delta) -0.026 | log fold change Tl+ flux (R275C/beta4) -0.0153 | log fold change Tl+ flux (R275C/Slo1WT/beta2) -0.0484

CCCCCCCCCCC[C@@H](C[C@@H]1OC(=O)[C@H]1CCCCCC)OC(=O)[C@H](CC(C)C)NC=O
inactive: z-score [11] -1.43 | mean signal [8] 258 | z-score [9] 0.54 | log fold change Tl+ flux (F380Y/beta1) 0.0468 | log fold change Tl+ flux (F380Y/beta2Delta) 0.0435 | log fold change Tl+ flux (F380Y/beta4) 0.0138 | log fold change Tl+ flux [10] 0.0135 | log fold change Tl+ flux (R275C) -0.0306 | log fold change Tl+ flux (R275C/beta1) -0.0228 | log fold change Tl+ flux (R275C/beta2Delta) -0.0121 | log fold change Tl+ flux (R275C/beta4) -0.0426 | log fold change Tl+ flux (R275C/Slo1WT/beta2) -0.00736

OCCN1C[C@H](O)[C@@H](O)[C@H](O)[C@H]1CO
inactive: z-score [11] -1.24 | mean signal [8] 232 | log fold change Tl+ flux (F380Y/beta1) -0.0621 | log fold change Tl+ flux (F380Y/beta2Delta) -0.0041 | log fold change Tl+ flux (F380Y/beta4) -0.0159 | log fold change Tl+ flux [10] -0.0394 | log fold change Tl+ flux (R275C) -0.0048 | log fold change Tl+ flux (R275C/beta1) -0.0736 | log fold change Tl+ flux (R275C/beta2Delta) -0.00824 | log fold change Tl+ flux (R275C/beta4) -0.031 | log fold change Tl+ flux (R275C/Slo1WT/beta2) -0.0316
